Here are results for 12 compounds from PubChem BioAssay (NCI).

The panel holds about 83,000 compounds, 20% with a hit somewhere; the sample as a whole holds those more often.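 Cell lines were cultured in 96-well plates, exposed to a single compound concentration, and assessed for percent growth 48 hours later.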 Values without a mark were called inactive. Activity calls are given as the source filed them. Rule for the calls: active = growth percent below 10; inactive = the rest.

Holding throughout (test): NCI-60 one-dose screen, 48 h (100 = growth as untreated, 0 = no growth, -100 = all killed)
In one assay the test system is DU-145 prostate. The conditions noted are these: 10 µM unless noted.
In the next assay the test system is K-562 leukemia. The conditions noted are these: 10 µM unless noted.
The next assay concerns MALME-3M melanoma. The conditions noted are these: 10 µM unless noted.
The test system of another assay is MDA-MB-231 breast. The note with it: 10 µM unless noted.
The next assay relates to RXF 393 renal. The note with it: 10 µM unless noted.
In the next assay the test system is SF-268 CNS. The conditions noted are these: 10 µM unless noted.
The next assay has as its system SF-295 CNS. The note with it: 10 µM unless noted.
In the next assay the test system is SF-539 CNS. The conditions noted are these: 10 µM unless noted.
The next assay relates to M14 melanoma. The note with it: 10 µM unless noted.
A further assay has as its system UACC-257 melanoma. The note with it: 10 µM.

For the compound `O=C1C[C@@H](c2ccccc2)Oc2c(Cc3ccccc3O)c(O)c(Cc3cc(Cc4cc(Cc5ccccc5O)ccc4O)ccc3O)c(O)c21`, the growth in the assay on DU-145 prostate was 102%; in the assay on K-562 leukemia, 99.8%; in the assay on MALME-3M melanoma, 95%; with MDA-MB-231 breast, 82.4%; in the assay on RXF 393 renal it was 94.7%; in the assay on SF-268 CNS, 85.2%. Moreover, the values for the growth in the assay on SF-295 CNS, in the assay on SF-539 CNS and in the assay on M14 melanoma were 102%, 101% and 88.6%, respectively.

Turning to `Cn1c2ccc(Br)cc2c2c3c(c4c5cc(F)ccc5oc4c21)C(=O)N(O)C3=O`, the growth is 88.1% in the assay on DU-145 prostate; 82.8% in the assay with K-562 leukemia; -95.9% (active) with MALME-3M melanoma; 85.3% in the assay with MDA-MB-231 breast; 70.7% with SF-268 CNS; 89.9% in the assay on SF-295 CNS. Moreover, the growth was 83.5% in the assay on SF-539 CNS, 104% in the assay with UACC-257 melanoma and 89.4% with M14 melanoma.

Turning to `CCCCCc1ccc(S(=O)(=O)N(C(C)=O)c2cccc(-c3csc(N(CCN4CCN(C)CC4)C(C)=O)n3)c2)cc1`, the growth is 41.6% in the assay on DU-145 prostate; -26.2% (active) in the assay with K-562 leukemia; -85.6% (active) in the assay with MALME-3M melanoma; 4.58% (active) in the assay on MDA-MB-231 breast; -59.2% (active) with RXF 393 renal; 63.2% in the assay with SF-268 CNS. For the same compound, the growth in the assay on SF-295 CNS was -68.1% (active); in the assay with SF-539 CNS it was -80.9% (active); with UACC-257 melanoma it was -52.6% (active); in the assay on M14 melanoma it was -71.7% (active).

Regarding `CCC(C)[C@H]1OC(=O)[C@H](C(C)C)N(C)C(=O)[C@@H](C(C)C)OC(=O)[C@H](C(C)C)N(C)C(=O)[C@@H](C(C)CC)OC(=O)[C@H](C(C)C)N(C)C1=O` (some centres undefined), the growth in the assay with DU-145 prostate was 22%; in the assay on K-562 leukemia, 8.02% (active); in the assay with MALME-3M melanoma, 7.55% (active); in the assay on MDA-MB-231 breast it was 2.72% (active); with RXF 393 renal, 17.2%; with SF-268 CNS it was 22.1%. Further, the growth was 6.32% (active) with SF-295 CNS, 13.8% in the assay with SF-539 CNS and 17.6% in the assay with M14 melanoma.

Regarding `CC1=CC(=O)CC(C)(C)[C@@]1(O)/C=C/C(C)=C\C(=O)O`, the growth with DU-145 prostate is -21.8% (active); with K-562 leukemia it was 0.164% (active); in the assay with MALME-3M melanoma it was -57.5% (active); in the assay with MDA-MB-231 breast, -18% (active); with RXF 393 renal it was -64.2% (active); in the assay with SF-268 CNS, -5.99% (active). Moreover, the growth with SF-295 CNS was -38.7% (active); in the assay on SF-539 CNS it was -46.5% (active); in the assay on M14 melanoma, -77.3% (active).

On to `CS(=O)(=O)c1ccc2c(c1)c1c(n2S(=O)(=O)c2ccc(Cl)cc2)CCCC1`, for which the growth in the assay on DU-145 prostate is 22.9%; in the assay with MALME-3M melanoma, 54.5%; in the assay with MDA-MB-231 breast it was 29.8%; in the assay on RXF 393 renal, -0.699% (active); in the assay with SF-268 CNS, 63.3%; in the assay with SF-295 CNS, 21%. Moreover, the growth is 2.97% (active) in the assay on SF-539 CNS, 60.6% in the assay with UACC-257 melanoma and 26.3% in the assay on M14 melanoma.

With `C=CCn1c(SCC(=O)Nc2cccc(C(=O)/C=C/c3ccccc3)c2)nc2ccccc2c1=O`, the growth in the assay on DU-145 prostate is 77.4%; with MALME-3M melanoma, 100%; in the assay with MDA-MB-231 breast it was 94.4%; in the assay with RXF 393 renal, 83.3%; in the assay on SF-268 CNS it was 92%; in the assay with SF-295 CNS it was 95.7%. The growth with SF-539 CNS was 77.1%; in the assay on UACC-257 melanoma it was 118%; in the assay with M14 melanoma it was 77.1%.

Regarding `O=C1c2c(c3c4cc(O)ccc4oc3c3[nH]c4ccccc4c23)C(=O)N1O`, the growth with DU-145 prostate is 11.3%; in the assay on K-562 leukemia, 14.4%; in the assay on MALME-3M melanoma it was 9.51% (active); in the assay with MDA-MB-231 breast it was 26%; with SF-268 CNS, 17.4%; with SF-295 CNS it was 10.2%. Also, the growth in the assay with SF-539 CNS was -15% (active); with UACC-257 melanoma, 22.1%; in the assay with M14 melanoma it was -4.66% (active).

On to `Cc1ccc(-c2cc(-c3cccc4ccccc34)n3c(n2)nc2ccccc23)cc1`, for which the growth is 69.4% in the assay on DU-145 prostate; 51.1% in the assay on K-562 leukemia; 32.2% with MALME-3M melanoma; 73.1% with MDA-MB-231 breast; 66.4% with SF-268 CNS; 40.9% in the assay with SF-295 CNS. Moreover, the growth was 49.4% in the assay on SF-539 CNS, 75.1% in the assay on UACC-257 melanoma and 61.5% in the assay on M14 melanoma.

With `C=CCn1c(SCC(=O)Nc2cccc(C(=O)/C=C/c3ccc(C)cc3)c2)nc2ccccc2c1=O`, the growth in the assay on DU-145 prostate is 95.9%; in the assay with MALME-3M melanoma it was 106%; with MDA-MB-231 breast, 92.8%; in the assay on RXF 393 renal, 77.7%; in the assay on SF-268 CNS, 90.6%; with SF-295 CNS, 101%. Further, the growth in the assay on SF-539 CNS was 89.4%; in the assay on UACC-257 melanoma, 96.8%; with M14 melanoma it was 96.7%.

Take `COC(=O)c1nc(-c2ccc(C)cc2)oc1S(=O)(=O)N1CCN(c2oc(-c3ccccc3)nc2C#N)CC1`: the growth is 104% in the assay on DU-145 prostate; 98.6% with MALME-3M melanoma; 102% in the assay on MDA-MB-231 breast; 109% with RXF 393 renal; 98% in the assay on SF-268 CNS; 103% with SF-295 CNS. The growth is 98.6% with SF-539 CNS, 111% with UACC-257 melanoma and 74% in the assay on M14 melanoma.

`Cc1nc(-c2cc3ccccc3c(N3CCN(C)CC3)n2)cs1`: the growth in the assay on DU-145 prostate was 109%; in the assay with K-562 leukemia, 91.5%; in the assay on MALME-3M melanoma, 96.5%; with MDA-MB-231 breast, 90.3%; in the assay with SF-268 CNS, 87.3%; in the assay with SF-295 CNS it was 93.1%. The growth in the assay with SF-539 CNS was 85.2%; in the assay on UACC-257 melanoma it was 101%; in the assay with M14 melanoma, 95.4%.
